EP2 modulator – EP2 receptor (human) modulation | P43116 | EP2-expressing cells, cAMP HTRF FRET, PGE2 co-stimulation | induction, % at 25 µM | 260,000 tested, 0.83% active | AID 940;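 active means compounds whose cAMP rise, as percent of the full-agonist control response, exceeds 60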;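 further: rat C6 glioma line stably carrying human EP2 under a CMV promoter; the protocol text gives 20 µM as final concentration; 100% = response of wells given 1 µM PGE2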
Target sequence (P43116 whole entry, looked up): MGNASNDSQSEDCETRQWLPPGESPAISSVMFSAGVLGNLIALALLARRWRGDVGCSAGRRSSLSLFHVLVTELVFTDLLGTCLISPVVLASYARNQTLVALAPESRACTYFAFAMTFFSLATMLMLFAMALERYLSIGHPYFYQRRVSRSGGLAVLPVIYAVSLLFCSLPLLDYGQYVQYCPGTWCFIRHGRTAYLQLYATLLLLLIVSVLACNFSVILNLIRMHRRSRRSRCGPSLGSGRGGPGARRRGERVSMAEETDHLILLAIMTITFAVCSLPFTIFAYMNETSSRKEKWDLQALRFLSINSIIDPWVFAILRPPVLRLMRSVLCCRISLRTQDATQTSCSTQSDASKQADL
CHT PAM – allosterically activates the human high affinity choline transporter; Q9GZV3; CHT-expressing cells, membrane potential dye, choline EC20; active compounds read high; LV-AA mutant CHT in HEK293 cells; B-score at 10 µM; 310,000 tested, 0.49% active; AID 488977;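 active means initial fluorescence not abnormally high and integrated response B-score, plate-corrected, over 3 SD above library mean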
CHT block – inhibitors of human choline transporter CHT; Q9GZV3; CHT-expressing cells, membrane potential dye, choline response; active compounds read low; B-score at 10 µM; 310,000 tested, 0.86% active; AID 488975;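 active means B-score over 3 SD under the library average, and starting fluorescence ratio not unusually high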;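 further: choline stimulus applied at its EC90 after an EC20 pre-addition; B-score computed on integrated fluorescence ratio after choline addition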
PGE2 EP2 inh – blocks the human prostaglandin E2 receptor EP2; P43116; C6 glioma cells expressing human EP2, cAMP TR-FRET; cells stimulated with saturating PGE2; inhibition, % at 25 µM; 260,000 tested, 0.52% active;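 active means percent inhibition above 40 after rounding to a whole number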;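 further: rat C6 glioma host cells with rolipram phosphodiesterase inhibitor present; the protocol text gives 20 µM as final concentration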
CHT activ conf – confirmation of human choline transporter (CHT) activators. AID 504833. 2,500 tested, 91% active. activation, % at 10 µM. shares compounds with CHT PAM. CHT-expressing cells, membrane potential dye fluorescence (FDSS); % of choline EC20–EC90 response window; HEK293 expressing CHT LV-AA mutant; choline added at its EC20;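 active means primary screen active, with duplicate mean activation above negative control mean plus 3 SD, cut at about 11% in these data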
HEK293 MP dye – activity in parental HEK293 cells lacking CHT. 2,500 tested, 62% active. shares compounds with CHT PAM. membrane potential dye fluorescence (FDSS); measured after EC20 choline addition. ratio readout change at 10 µM, hits read low. AID 623908;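 active means duplicate-averaged ratio beyond 3 SD from buffer wells, up or down, though filed actives are nearly all decreases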
* hit, by the source's call; i = inactive; x = no result given. Hits are enriched below; roughly 2% of the tested compounds scored in any of these assays.

SMILES | EP2 modulator | CHT PAM | CHT block | PGE2 EP2 inh | CHT activ conf | HEK293 MP dye
CCCN1C[C@H](NC(=O)c2ccc3c(c2)OCO3)[C@@H](c2ccc(OC)cc2)C1 | -2.7 | x | x | 2.2 | x | x
C(#Cc1ccccc1)C[N+]1(CC#Cc2ccccc2)CCCCC1 | -44.9 | i | i | 10.6 | x | x
Clc1ccc(-c2c[n+](Cc3ccc(Cl)cc3Cl)c3n2CCCCC3)cc1 | -20.0 | 28* | i | 8.5 | 66.5* | i
CSc1nc2ccccc2n1Cc1cccc(F)c1 | 34.9 | i | i | 9.0 | x | x
CC(C)(C)OC(=O)n1cc(C(=O)c2ccccc2O)cn1 | x | i | i | x | x | x
CC1=C(c2ccccc2)SC2=NCCN21 | x | i | i | x | 54.7* | -55.9*
COC(=O)c1ccc(-c2nc(O)c3cnccn23)cc1 | 19.7 | i | i | 13.0 | 23.1* | -37.2*
Cc1nnc(NCCc2ccccc2)c2ccccc12 | x | 7.18* | i | x | 39.0* | -48.6*
Cc1ccccc1C(=O)N1CCN(c2ccc(NC(=O)c3ccc4c(c3)OCO4)cc2)CC1 | -6.5 | i | i | 17.8 | x | x
CCCOC(=O)C1=C(C)Nc2ccc(C)cc2S1 | -5.9 | x | x | 1.7 | x | x
Clc1ccc(-c2nnc(-c3ccccc3)c(-c3ccccc3)n2)cc1 | 33.5 | i | i | 6.8 | x | x
CCC1CCCCN1CCNS(=O)(=O)c1ccc2c(c1)oc(=O)n2C (stereo unspecified) | 28.7 | i | i | 12.1 | 35.3* | -24.9*
Cn1c2ccc(F)cc2c2ncn(CCCN(CCO)CCO)c(=O)c21 | -11.0 | i | i | 8.4 | 49.6* | -40.9*
O=C(NC1CCCCC1)C(c1cccs1)N(Cc1cccs1)C(=O)c1cccs1 (stereo unspecified) | 39.8 | 9.21* | i | 24.3 | 29.7* | i
CCSc1nsc(NC(=O)Nc2ccccc2F)n1 | x | i | i | x | x | x
CCOC(=O)N1CCN(C(=O)c2nn(C)c3c2CSc2ccccc2-3)CC1 | x | i | i | x | x | x
CCN(CC)C1=CC(=[N+]2CCCC2)CC(C)(C)C1 | -5.8 | i | i | 4.0 | 46.1* | i
O=[N+]([O-])c1ccc(C[n+]2cc(-c3ccc(Cl)c(Cl)c3)n3c2CCCCC3)cc1 | -0.1 | i | i | 6.3 | 33.8* | -33.1*
CCOC(=O)c1cnc2ccc(C)cc2c1N(C)Cc1ccccc1 | x | i | i | x | 28.0* | i
CCOC(=O)c1sc(=N)n(-c2ccc(OC)cc2)c1C | 12.8 | i | i | x | x | x
O=C1N(Cc2cccc(Cl)c2)C[C@@H]2C[C@@H](c3ccsc3)N3CCC[C@@]123 | 3.8 | i | i | 1.2 | 27.6* | i
CCC(=Nc1ccccc1OC)C1=C(O)CC(c2ccccc2)CC1=O (stereo unspecified) | -13.9 | 11.7* | i | 3.0 | 32.0* | i
COc1ccc(N2CC(C)Cn3c2nc2c3c(=O)n(Cc3ccc(C)cc3)c(=O)n2C)c(OC)c1 (stereo unspecified) | 48.4 | i | i | 6.2 | x | x
CCn1c(=O)oc2cc(S(=O)(=O)NCC3CC4CCC3C4)ccc21 (stereo unspecified) | -94.2 | x | x | 6.3 | x | x
CCCCCCCCC1=NCCc2c1[nH]c1ccccc21 | x | i | i | x | 48.4* | i
SMILES | EP2 modulator | CHT PAM | CHT block | PGE2 EP2 inh | CHT activ conf | HEK293 MP dye
COc1ccc(C(c2nnnn2Cc2cccs2)N2CCN(c3ccccc3F)CC2)cc1 (stereo unspecified) | 19.1 | i | i | 9.8 | 31.2* | i
CCOc1ccccc1NC(=O)NC(C)c1ccc2c(c1)OCO2 (stereo unspecified) | x | i | i | x | x | x
CC(=O)N1CC[n+]2c(-c3ccc(Cl)cc3)csc21 | 31.0 | i | i | 2.5 | 46.8* | -23*
CCC(=O)c1ccc2c(c1)N(CCCN(C)C)c1ccccc1S2 | 16.4 | 9.09* | i | 25.7 | 28.6* | -44.5*
CCOC(=O)c1ccc(Nc2nc(=O)c3cccnc3s2)cc1 | -4.2 | i | i | 8.9 | x | x
COc1ccc(N2CC(C)Cn3c2nc2c3c(=O)n(Cc3ccc(F)cc3)c(=O)n2C)c(OC)c1 (stereo unspecified) | 24.2 | i | i | 8.2 | 18.2* | i
Cc1ccnc(NC(=O)C(C)N2C(=O)c3ccccc3S2(=O)=O)c1 (stereo unspecified) | x | 10.4* | i | x | 6.4 | i
Cc1cc2c(cc1C)[n+](C)cn2CC(O)COCc1ccccc1 (stereo unspecified) | -2.3 | i | i | -1.9 | 48.4* | -35.4*
Cc1cccc(N2CCN(C(=O)CCn3c(=O)[nH]c4ccsc4c3=O)CC2C)c1 (stereo unspecified) | x | i | i | x | x | x
CC1CCCN(S(=O)(=O)c2ccc(N)cc2)C1 (stereo unspecified) | 8.2 | x | x | 11.2 | x | x
CC(=O)/C=C/c1ccc(C)o1 | 16.4 | i | i | 7.5 | x | x
COC(=O)c1ccccc1NC(=O)CSc1nc(NC(=O)c2ccccc2)c2c(C)c(C)oc2n1 | 5.4 | 8.42* | i | 5.6 | 1.9 | i
CC(C)c1ccccc1NS(=O)(=O)c1ccc2c(c1)OCCO2 | -9.7 | x | x | 14.2 | x | x
Cc1oc(-c2ccc(Cl)cc2)nc1CN1CCC(C(=O)NCCCN2CCCC2=O)CC1 | 6.0 | i | i | 5.9 | x | x
CC(C)CN(C(=O)CSc1nnc(-c2cccs2)n1N)c1c(N)n(Cc2ccccc2)c(=O)[nH]c1=O | x | 6.73* | i | x | 26.2* | i
O=C(CN1C(=O)c2ccccc2S1(=O)=O)Nc1ccccc1Sc1ccccc1 | 9.4 | x | x | 14.9 | x | x
Fc1ccccc1CN(CCCn1ccnc1)Cc1cccc2ncccc12 | -12.9 | x | x | 5.7 | x | x
CCCCC1CCC(C(=O)NC2CCS(=O)(=O)C2)CC1 (stereo unspecified) | 17.1 | i | i | 12.6 | 10.2* | i
COC(=O)c1cc(C)nc2c1C(=O)C(=O)C=C2N1CCOCC1 | x | i | i | x | x | x
NCCCC[C@H]1CN=C(N)N1CCCCC1CCCCC1 | x | 10.5* | i | 10.2 | 47.3* | -50.9*
CC1(C)Oc2ccc(C(=O)NC3CCCCC3)cc2N(CC(=O)Nc2ccccc2)C1=O | -12.7 | x | x | 6.9 | x | x
CCN1C(N(C)CCc2cccs2)=N[C@@H](c2ccccc2)C(C(=O)OC)=C1C | x | 13* | i | x | 25.5* | i
Cc1cc(C)c(S(=O)(=O)N2CCC(C(=O)NCc3cccnc3)CC2)c(C)c1 | -24.8 | x | x | 12.7 | x | x
Cc1cccc(NC(=O)C2=C(O)c3ccccc3N(C)S2(=O)=O)c1 | -21.8 | i | i | 5.3 | -1.6 | -28*
CCC(CC)c1nnc(NC(=O)c2cc(OC)c(OC)c(OC)c2)s1 | -71.9 | x | x | 9.1 | x | x
